Data on five molecules can be found in PubChem BioAssay.

Usually inhibition stands for the change of the read-out against control, counted positive when it falls.

Records with an inconclusive call do not appear. Active and inactive are the calls of the source. Cut-off read from the data, not from the text of the source, unless noted: active = percent of DMSO control GFP below about 86%; inactive = the rest, inconclusive results apart.

The nature of assay [1]: rapamycin-like changes in RPL19A-GFP expression – cell-based, S. cerevisiae, multiplex flow cytometry, primary screen (AID 1862).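 Note: lower values mimic rapamycin by blocking the RPL19A rise seen in DMSO cells.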 The conditions noted are these: S. cerevisiae RPL19A-GFP strain, flow cytometry fluorescence, 3 h; at 10 µM; stronger effect = lower value. For orientation: In flow cytometry, cells or beads pass a laser one at a time.
Assay [2] can be described thus: TOR pathway GLN3 branch reporter MEP2-GFP changes – S. cerevisiae, multiplex flow cytometry, primary screen (AID 1867;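 active = GFP response, as percent of the DMSO control, above the screen-wide mean plus 3 SD, about 139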;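 note: median GFP channel fluorescence of barcode-gated MEP2-GFP cells measured by flow cytometry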). The following applies: S. cerevisiae MEP2-GFP strain, 3 h, at 10 µM, stronger effect = higher value, 100% means same as DMSO wells.
Assay [3] in a line: TOR pathway RTG branch CIT2 reporter changes – S. cerevisiae, GFP fusion, multiplex flow cytometry, primary screen (AID 1870;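 active = percent response above a set limit, the screen-wide mean plus 3 SD, cut at about 130% in these data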;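 note: barcoded CIT2-GFP strain pooled with four other GFP strains with rapamycin as positive control; median GFP fluorescence per well over plate mean of DMSO wells so 100% = DMSO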). The following applies: S. cerevisiae CIT2-GFP expression, 3 h, at 10 µM, stronger effect = higher value.
The nature of assay [4]: TOR pathway LAP4-GFP level changes – S. cerevisiae, multiplex flow cytometry, primary screen (AID 1873;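 active = GFP signal, as percent of the solvent control, above the screen mean plus 3 SD, about 149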). The conditions noted are these: S. cerevisiae LAP4-GFP expression, 3 h, at 10 µM, stronger effect = higher value.
A short description of assay [5]: yeast AGP1-GFP level changes, GLN3 branch – cell-based, multiplex flow cytometry, S. cerevisiae, primary screen (AID 1887;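 active = GFP signal above the screen-wide mean plus 3 SD, that is over about 124.5% of the solvent control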;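 note: AGP1-GFP fusion strain of S. cerevisiae within a five-strain barcoded multiplex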). The conditions noted are these: 3 h, at 10 µM, stronger effect = higher value.
Assay [6] is described as follows: reduced mouse 2C T cell binding to pMHC/ICAM-1 vesicles – MLPCN validation set, flow cytometry, LFA-1/ICAM-1 modulator project, pilot screen (AID 2523;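 active = response below a set limit, under 55% cells CD8-positive and vesicle-bound, and CD8 cells' 90th-percentile brightness under 279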;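 for vesicle binding response: mean PE anti-B7-1 fluorescence of CD8+ cells relative to row control; 100% = QL9-loaded vesicles with DMSO vehicle in the same plate row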). The following applies: 2C mouse CD8+ T cells, at 7 µM, stronger effect = lower value; double positive events: measured here: CD8+/vesicle+ event percentage.
For assay [7], the target named is Integrin beta-1 (Homo sapiens) + Integrin alpha-4 (Homo sapiens) (UniProt P13612+P05556). Kind of assay: alpha4beta1 integrin LIBS antibody binding reduction – U937 cells, HUTS-21 mAb, flow cytometry, validation set, VLA-4 allosteric modulator project, pilot screen (AID 2674;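 active = inhibition above 50%, about 3 SD of the validation set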;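 note: antibody binding induced by the VLA-4 ligand LDV present at three times its Kd; 0% = LDV ligand with antibody and no compound and 100% = antibody without LDV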). The following applies: HUTS-21 LIBS mAb binding, at 6.7 µM, stronger effect = higher value, binding induced by LDV ligand.

The nature of assay [8]: calorie-restriction mimetic ROS inhibitors, yeast – validation compound set, pilot screen (AID 2706;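 active = superoxide response below 65% of plate, a cut near 3 SD across the whole screen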;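 note: yeast exposed to compound for one week at 30 degrees C before staining; 100% = mean of all compound wells on the same plate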). The conditions noted are these: S. cerevisiae aging, superoxide DHE fluorescence; at 10 µM; stronger effect = lower value.
Assay [9] addresses Beta-adrenergic receptor kinase 1 (Homo sapiens) (UniProt P25098). Kind of assay: GRK2 binders displacing RNA aptamer, biochemical, validation, human GRK2, bead flow cytometry (AID 488806;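 active = aptamer binding inhibition above 30%, about 3 SD of noise from non-fluorescent compounds; inactive = inhibition at or below 30%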). The conditions noted are these: bead-bound GRK2, FAM-aptamer displacement, at 10 µM, stronger effect = higher value.
Assay [10] has as its target Beta-2 adrenergic receptor (Homo sapiens) (UniProt P07550). Kind of assay: agonist-induced loss of surface beta2AR – cell-based, FAP fluorogen, flow cytometry, validation set, pilot screen (AID 504459;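 active = percent response above 42, roughly 3 SD of non-fluorescent test compounds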;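 note: agonist-driven loss of surface beta2AR via internalization measured by FAP dye flow cytometry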). The conditions noted are these: Am2.2-beta2AR cells, at 10 µM, stronger effect = higher value.
The target of assay [11] is AP-2 complex subunit beta (Homo sapiens) (UniProt P63010). Kind of assay: beta-arrestin/AP2 interaction blockers – biochemical, validation set, GST-AP2 beads, flow cytometry, pilot screen (AID 504541;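 active = inhibition above 54%, about 3 SD of non-fluorescent compounds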;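 note: AP2 carries R879A mutation and is captured from E. coli lysate; bead-bound FITC arrestin peptide fluorescence measuring arrestin peptide binding to AP2; 0% = DMSO wells and 100% = excess unlabeled arrestin peptide control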). The conditions noted are these: FITC arrestin peptide, at 10 µM, stronger effect = higher value, AP2 beta2 appendage fragment, R879A mutant.
Assay [12] is described as follows: cytosolic pH regulators acting via V-ATPase – S. cerevisiae, pHLuorin, HTS validation (AID 504600; in the data active = response above about 15%;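 note: plate controls were DMSO for no effect and reference compound for full effect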). The conditions noted are these: V-ATPase proton transport, at 10 µM, stronger effect = higher value.
Assay [13] has as its system anti-desmoglein-3 scFv antibody binding to human DSG3. Kind of assay: blockers of pathogenic pemphigus antibody–desmoglein-3 binding – biochemical, validation compound set, bead-based, flow cytometry, pilot screen (AID 588368;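 active = binding below the plate cutoff, the plate median minus 3 SD, with a reading above zero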;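 note: signal is the median channel fluorescence of bead-bound GFP antibody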). The conditions noted are these: Protein G beads, DSG3-Fc, scFv-GFP binding, at 10 µM, stronger effect = lower value.
A short description of assay [14]: Nile Red efflux blockade in pump-expressing yeast – validation compound set, multiplex, phenotypic, pilot screen (AID 588506;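 active = efflux inhibition above 0.42, the validation set average plus 4 SD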;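 note: Nile Red retained in cells so higher fluorescence means more efflux inhibition; 0 = negative control wells and 1 = enniatin B 25 µM full block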). The conditions noted are these: S. cerevisiae pump-expressing triplex, Nile Red efflux flow cytometry; at 10 µM; stronger effect = higher value; the pumps come from Candida albicans.
The target in assay [15] is ATP-binding cassette sub-family B member 6 (Homo sapiens) (UniProt Q9NP58). Kind of assay: blockers of ABCB6-driven porphyrin uptake – K562-ABCB6 cells, flow cytometry, validation set, pilot screen (AID 588550;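 active = inhibition above the screen-wide mean plus 3 SD, about 51%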;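 note: 0% = DMSO wells and 100% = benzethonium chloride 70 µM positive control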). The following applies: K562-ABCB6 porphyrin accumulation, 1 h, at 10 µM, stronger effect = higher value.
A short description of assay [16]: AML differentiation inducers, ER-HoxA9 marrow cells – cell-based, GFP/MAC1 double positive, flow cytometry, validation set, primary screen (AID 588685;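 active = differentiation response of at least 50%, scaled between solvent and reference control, from cells with both markers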;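 note: compound exposure lasts four days before antibody staining and flow analysis; 0% = DMSO wells and 100% = 5 µM fulvestrant positive control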). The following applies: stronger effect = higher value, normalized: vehicle 0, fulvestrant 100.

Beta-2 adrenergic receptor (Homo sapiens), sequence (P07550 whole entry, looked up): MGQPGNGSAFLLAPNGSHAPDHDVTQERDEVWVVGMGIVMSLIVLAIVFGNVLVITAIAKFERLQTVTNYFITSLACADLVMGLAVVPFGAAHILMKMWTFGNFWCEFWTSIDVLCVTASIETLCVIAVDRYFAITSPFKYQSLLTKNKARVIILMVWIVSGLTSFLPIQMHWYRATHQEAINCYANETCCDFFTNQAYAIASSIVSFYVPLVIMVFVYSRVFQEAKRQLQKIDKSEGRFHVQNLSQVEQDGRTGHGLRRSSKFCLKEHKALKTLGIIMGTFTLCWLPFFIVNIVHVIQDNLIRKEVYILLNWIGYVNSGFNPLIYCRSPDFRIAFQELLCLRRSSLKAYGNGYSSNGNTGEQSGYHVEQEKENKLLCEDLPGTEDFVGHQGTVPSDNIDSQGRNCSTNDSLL
ATP-binding cassette sub-family B member 6 (Homo sapiens), sequence (Q9NP58 whole entry, looked up): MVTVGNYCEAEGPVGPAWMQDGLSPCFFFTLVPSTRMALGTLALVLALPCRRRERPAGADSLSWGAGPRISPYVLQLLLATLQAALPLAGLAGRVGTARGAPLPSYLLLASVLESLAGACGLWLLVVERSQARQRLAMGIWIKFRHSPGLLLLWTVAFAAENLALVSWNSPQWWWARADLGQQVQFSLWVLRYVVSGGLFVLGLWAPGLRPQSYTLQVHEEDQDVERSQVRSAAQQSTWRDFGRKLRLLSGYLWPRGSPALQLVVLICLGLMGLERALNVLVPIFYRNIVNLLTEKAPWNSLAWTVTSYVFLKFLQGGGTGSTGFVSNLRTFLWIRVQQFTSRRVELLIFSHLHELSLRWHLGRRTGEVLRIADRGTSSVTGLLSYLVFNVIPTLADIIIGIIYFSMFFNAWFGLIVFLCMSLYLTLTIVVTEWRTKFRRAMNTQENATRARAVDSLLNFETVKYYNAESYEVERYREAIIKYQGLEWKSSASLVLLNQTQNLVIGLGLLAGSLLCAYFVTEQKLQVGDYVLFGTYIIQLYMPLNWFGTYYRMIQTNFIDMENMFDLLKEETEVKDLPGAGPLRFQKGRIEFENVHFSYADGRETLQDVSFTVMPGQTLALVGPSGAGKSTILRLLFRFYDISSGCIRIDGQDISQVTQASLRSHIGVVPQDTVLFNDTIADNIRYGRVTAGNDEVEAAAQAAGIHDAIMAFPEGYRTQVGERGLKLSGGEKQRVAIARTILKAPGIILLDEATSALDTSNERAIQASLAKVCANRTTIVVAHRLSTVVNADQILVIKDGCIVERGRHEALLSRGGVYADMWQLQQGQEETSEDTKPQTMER
AP-2 complex subunit beta (Homo sapiens), sequence (P63010 whole entry, looked up, the tested form may be a part, one chain of several): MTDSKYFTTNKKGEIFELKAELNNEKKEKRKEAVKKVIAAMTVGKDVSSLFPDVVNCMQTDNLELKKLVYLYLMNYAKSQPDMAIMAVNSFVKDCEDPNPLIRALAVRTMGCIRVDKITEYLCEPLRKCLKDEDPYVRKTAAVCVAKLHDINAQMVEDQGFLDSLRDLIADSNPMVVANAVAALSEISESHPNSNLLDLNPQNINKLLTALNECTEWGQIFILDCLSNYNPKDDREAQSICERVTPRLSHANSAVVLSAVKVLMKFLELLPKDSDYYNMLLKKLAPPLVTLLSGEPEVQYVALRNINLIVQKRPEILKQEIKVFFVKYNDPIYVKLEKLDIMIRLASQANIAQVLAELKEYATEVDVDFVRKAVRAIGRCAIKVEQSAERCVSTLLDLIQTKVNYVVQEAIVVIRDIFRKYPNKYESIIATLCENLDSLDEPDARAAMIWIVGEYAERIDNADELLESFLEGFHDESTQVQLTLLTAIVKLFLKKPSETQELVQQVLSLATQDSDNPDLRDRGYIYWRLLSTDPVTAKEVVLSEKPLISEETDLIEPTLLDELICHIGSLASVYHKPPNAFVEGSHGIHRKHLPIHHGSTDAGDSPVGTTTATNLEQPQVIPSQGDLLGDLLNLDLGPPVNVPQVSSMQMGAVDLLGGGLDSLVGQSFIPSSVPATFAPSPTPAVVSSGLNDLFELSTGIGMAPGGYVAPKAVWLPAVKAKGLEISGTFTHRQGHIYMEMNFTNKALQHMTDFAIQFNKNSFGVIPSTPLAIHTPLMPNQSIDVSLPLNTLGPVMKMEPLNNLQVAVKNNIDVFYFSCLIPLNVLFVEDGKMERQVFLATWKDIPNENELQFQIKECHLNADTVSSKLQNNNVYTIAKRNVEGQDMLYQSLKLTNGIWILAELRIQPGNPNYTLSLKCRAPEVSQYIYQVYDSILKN
Integrin beta-1 (Homo sapiens) + Integrin alpha-4 (Homo sapiens), sequence (P05556 whole entry, looked up): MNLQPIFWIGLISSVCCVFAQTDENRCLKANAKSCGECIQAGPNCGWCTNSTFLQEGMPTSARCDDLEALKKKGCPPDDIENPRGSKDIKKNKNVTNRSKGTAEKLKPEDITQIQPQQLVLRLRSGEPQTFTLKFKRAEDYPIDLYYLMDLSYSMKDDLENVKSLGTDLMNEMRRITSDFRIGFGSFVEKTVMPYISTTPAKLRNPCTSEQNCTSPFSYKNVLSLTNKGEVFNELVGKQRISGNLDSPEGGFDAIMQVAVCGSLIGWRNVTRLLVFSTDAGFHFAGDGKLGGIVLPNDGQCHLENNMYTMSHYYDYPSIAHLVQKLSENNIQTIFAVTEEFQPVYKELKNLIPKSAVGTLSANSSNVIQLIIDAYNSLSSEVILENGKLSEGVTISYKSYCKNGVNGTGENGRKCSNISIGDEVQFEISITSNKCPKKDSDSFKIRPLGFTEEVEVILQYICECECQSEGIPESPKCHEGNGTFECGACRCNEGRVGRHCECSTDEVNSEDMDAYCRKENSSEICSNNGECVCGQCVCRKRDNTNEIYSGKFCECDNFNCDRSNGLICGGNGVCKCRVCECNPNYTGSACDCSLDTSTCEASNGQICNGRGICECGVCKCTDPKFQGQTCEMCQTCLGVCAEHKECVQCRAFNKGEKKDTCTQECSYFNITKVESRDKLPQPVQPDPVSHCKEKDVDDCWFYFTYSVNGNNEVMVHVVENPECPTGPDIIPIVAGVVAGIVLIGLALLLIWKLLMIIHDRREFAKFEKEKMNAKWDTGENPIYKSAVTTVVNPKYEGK
Integrin beta-1 (Homo sapiens) + Integrin alpha-4 (Homo sapiens), sequence (P13612 whole entry, looked up): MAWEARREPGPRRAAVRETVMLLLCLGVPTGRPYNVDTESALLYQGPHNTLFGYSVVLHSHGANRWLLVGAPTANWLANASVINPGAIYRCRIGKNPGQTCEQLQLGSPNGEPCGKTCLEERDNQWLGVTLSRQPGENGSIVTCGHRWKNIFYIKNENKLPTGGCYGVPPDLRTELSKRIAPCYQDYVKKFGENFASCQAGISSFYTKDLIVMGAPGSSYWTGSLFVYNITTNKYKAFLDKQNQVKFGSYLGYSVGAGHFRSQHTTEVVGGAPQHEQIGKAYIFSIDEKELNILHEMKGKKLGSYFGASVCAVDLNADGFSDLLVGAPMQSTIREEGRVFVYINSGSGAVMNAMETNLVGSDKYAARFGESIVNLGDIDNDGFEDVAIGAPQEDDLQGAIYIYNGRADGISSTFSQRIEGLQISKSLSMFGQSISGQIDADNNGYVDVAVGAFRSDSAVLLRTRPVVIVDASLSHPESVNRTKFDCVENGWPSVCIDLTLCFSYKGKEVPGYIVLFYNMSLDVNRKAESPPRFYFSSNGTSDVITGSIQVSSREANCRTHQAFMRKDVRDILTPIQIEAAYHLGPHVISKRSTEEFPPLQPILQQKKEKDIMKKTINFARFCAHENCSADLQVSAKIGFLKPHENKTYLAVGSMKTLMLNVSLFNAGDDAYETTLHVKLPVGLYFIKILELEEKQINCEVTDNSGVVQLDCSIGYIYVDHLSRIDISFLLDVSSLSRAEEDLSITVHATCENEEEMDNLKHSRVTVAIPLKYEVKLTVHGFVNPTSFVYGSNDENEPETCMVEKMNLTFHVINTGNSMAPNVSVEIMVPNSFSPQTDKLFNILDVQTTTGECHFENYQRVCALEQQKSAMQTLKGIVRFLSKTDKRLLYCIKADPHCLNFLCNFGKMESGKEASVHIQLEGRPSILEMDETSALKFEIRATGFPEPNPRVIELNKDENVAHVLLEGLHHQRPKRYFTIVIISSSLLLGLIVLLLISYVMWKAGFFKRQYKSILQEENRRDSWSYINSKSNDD
Beta-adrenergic receptor kinase 1 (Homo sapiens), sequence (P25098 whole entry, looked up): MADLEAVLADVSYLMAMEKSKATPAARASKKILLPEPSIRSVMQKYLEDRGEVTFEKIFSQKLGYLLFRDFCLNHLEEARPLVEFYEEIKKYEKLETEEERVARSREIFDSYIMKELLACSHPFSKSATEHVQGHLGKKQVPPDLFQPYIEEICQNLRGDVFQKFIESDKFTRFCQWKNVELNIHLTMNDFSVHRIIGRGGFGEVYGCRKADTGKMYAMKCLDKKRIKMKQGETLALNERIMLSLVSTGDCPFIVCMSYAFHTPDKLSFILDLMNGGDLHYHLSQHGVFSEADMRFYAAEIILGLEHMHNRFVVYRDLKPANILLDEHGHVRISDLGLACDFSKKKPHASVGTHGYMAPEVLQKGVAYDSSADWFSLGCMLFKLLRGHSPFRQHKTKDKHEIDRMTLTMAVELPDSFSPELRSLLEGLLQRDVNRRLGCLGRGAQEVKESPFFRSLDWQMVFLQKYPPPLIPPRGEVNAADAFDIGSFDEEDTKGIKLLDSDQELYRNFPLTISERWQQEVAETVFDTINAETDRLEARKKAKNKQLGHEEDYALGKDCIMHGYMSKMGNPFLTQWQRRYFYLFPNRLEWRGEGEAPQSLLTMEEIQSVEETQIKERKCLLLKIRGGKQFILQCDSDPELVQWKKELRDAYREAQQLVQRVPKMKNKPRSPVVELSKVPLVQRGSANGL

For `C=C1C2(C(=O)Nc3ccc(SC(F)F)cc3)CCC(C2)C1(C)C` (stereo not given), the percent of DMSO control GFP in [1] was 103% (inactive). For the same molecule, the GFP response vs DMSO in assay [2] is 99.3% (inactive); in [4], 96% (inactive). The percent response of DMSO control in assay [3] is 105% (inactive). In addition, the GFP response, % of DMSO in [5] is 100% (inactive). In assay [6], this molecule returned a double positive events of 66.3%. In assay [6], the vesicle binding response is 1190% (inactive). Moreover, the inhibition was 1.62% (inactive) in assay [7], -6.22% (inactive) in assay [11] and 7% (inactive) in [15]. In assay [8], the superoxide response (% of plate) was 82.1% (inactive). In addition, the aptamer binding inhibition in assay [9] was 1% (inactive). In addition, the response in [10] is -6.87% (inactive); in assay [12] it was 1.62% (inactive). The binding (% of control) in assay [13] was 101% (inactive). Further, in assay [14], the efflux inhibition (fraction of control) is -0.29 (inactive). Further, the differentiation response in assay [16] is 2.2% (inactive).

With `CC1(C)O[C@@H]2C[C@H]3[C@@H]4C[C@H](F)C5=CC(=O)CC[C@]5(C)[C@H]4[C@@H](O)C[C@]3(C)[C@]2(C(=O)CO)O1`, in assay [1], the percent of DMSO control GFP was 97.9% (inactive). The GFP response vs DMSO in [2] is 95.6% (inactive); in [4], 91.5% (inactive). Moreover, the percent response of DMSO control in assay [3] is 89.3% (inactive). For the same molecule, the GFP response, % of DMSO in assay [5] was 92.4% (inactive). For the same molecule, the double positive events in [6] was 63.8%. Further, the vesicle binding response in assay [6] was 128% (inactive). In addition, the inhibition in assay [7] was -2.43% (inactive); in assay [11] it was -4.49% (inactive); in assay [15] it was 12% (inactive). Also, the superoxide response (% of plate) in [8] is 88.9% (inactive). Besides, the aptamer binding inhibition in assay [9] is 37% (active). Besides, the response in [10] is 19% (inactive); in [12], -2% (inactive). Moreover, in [13], the binding (% of control) is 106% (inactive). Further, the efflux inhibition (fraction of control) in [14] was 0.25 (inactive). Further, the differentiation response in assay [16] is 34.9% (inactive).

Turning to `COc1ccc(C2C3=C(OC(C)=O)c4ccccc4C3=Nc3c2c(=O)n(C)c(=O)n3C)cc1` (stereo not given), in assay [1], the percent of DMSO control GFP is 105% (inactive). For the same molecule, the GFP response vs DMSO was 94.6% (inactive) in [2] and 105% (inactive) in assay [4]. Further, in assay [3], the percent response of DMSO control is 106% (inactive). For the same molecule, in [5], the GFP response, % of DMSO is 103% (inactive). This molecule also displayed a double positive events in assay [6] of 58.8%. Further, the vesicle binding response in assay [6] was 127% (inactive). The inhibition in assay [7] is 1.59% (inactive); in [11], 0.59% (inactive); in assay [15], 4% (inactive). Further, the superoxide response (% of plate) in assay [8] is 98.4% (inactive). Besides, in assay [9], the aptamer binding inhibition is -1% (inactive). In addition, the response in assay [10] was -14.8% (inactive); in assay [12], -2.42% (inactive). For the same molecule, in assay [13], the binding (% of control) is 102% (inactive). Besides, the efflux inhibition (fraction of control) in [14] is -0.02 (inactive). Besides, the differentiation response in assay [16] is -11.9% (inactive).

As to `CN1CCc2c(n(CC(O)CN(CCO)CCO)c3ccccc23)C1=O` (stereo not given), in [1], the percent of DMSO control GFP is 92.6% (inactive). Besides, the values for the GFP response vs DMSO in assay [2] and in assay [4] were 143% (active) and 82% (inactive), respectively. For the same molecule, the percent response of DMSO control in assay [3] is 97.9% (inactive). In addition, the GFP response, % of DMSO in assay [5] was 99.6% (inactive). In addition, in assay [6], the double positive events stood at 52.3%. The vesicle binding response in [6] is 195% (inactive). The values for the inhibition in assay [7], in [11] and in assay [15] were -9.06% (inactive), 13.6% (inactive) and 8% (inactive), respectively. In assay [8], the superoxide response (% of plate) is 100% (inactive). Besides, the aptamer binding inhibition in assay [9] was 0% (inactive). For the same molecule, the response in assay [10] was -17.4% (inactive); in assay [12] it was -1.82% (inactive). Besides, the binding (% of control) in assay [13] is 104% (inactive). For the same molecule, the efflux inhibition (fraction of control) in [14] is 0.09 (inactive). The differentiation response in assay [16] is -9.83% (inactive).

For `COC(=O)c1ccc(-c2ncc(-c3cccc4ccccc34)o2)cc1`, the percent of DMSO control GFP in [1] is 98.2% (inactive). Moreover, the GFP response vs DMSO in [2] was 104% (inactive); in [4] it was 125% (inactive). Moreover, the percent response of DMSO control in assay [3] is 105% (inactive). Moreover, the GFP response, % of DMSO in [5] is 109% (inactive). In [6], this molecule registered a double positive events of 61.1%. Besides, the vesicle binding response in assay [6] is 170% (inactive). In addition, the inhibition was -29.2% (inactive) in assay [7], 21.1% (inactive) in assay [11] and 1% (inactive) in assay [15]. The superoxide response (% of plate) in assay [8] was 97.3% (inactive). Further, in assay [9], the aptamer binding inhibition was -1% (inactive). Further, the response in assay [10] is -17.7% (inactive); in [12] it was -15.9% (inactive). In addition, the binding (% of control) in [13] was 90.5% (inactive). Further, the efflux inhibition (fraction of control) in assay [14] is 0.17 (inactive). Also, the differentiation response in assay [16] is 6.83% (inactive).
